Screening data from PubChem BioAssay.
Hits are enriched below; roughly 2.5% of the tested compounds scored in any of these assays.
POLB inh: inhibitors of human DNA polymerase beta; Potency, µM (titrated, usually from 114 µM), for the others: top-dose activity change, negative = inhibition, most hits filed as inhibitors; hit rate 1.3% among 340,000; P06746; Pol beta primer extension/strand displacement, fluorescence kinetic; AID 485314; also: % is scaled to controls: 0 for no effect and ±100 for the full control effect
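Curves were derived by four-parameter Hill fits of normalized qHTS data. The kinetic fluorescent primer-extension read was taken at 0 and 10 min after 50 nM substrate, following a 15 min room-temperature preincubation of 10 nM enzyme with compounds.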
POLI inh: inhibitors of human DNA polymerase iota; Pol iota fluorescent replication assay, 10 min; Potency, µM (series often up to 115 µM), inactives show top-dose activity, negative = inhibition, usual class: inhibitors; hit rate 1% among 390,000
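Pol iota at 10 nM preincubated 15 min with compounds at room temperature; reaction started with fluorescent substrate, 50 nM final. Fluorescence read kinetically at 0 and 10 min; buffer-only wells as negative control.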
POLK inh: blocks human DNA polymerase kappa activity | Q9UBT6 | purified Pol kappa, fluorescent DNA synthesis assay, 10 min | Potency, µM (doses to about 107 µM), without a hit: top-dose activity, negative = inhibition, most hits filed as inhibitors | hit rate 0.53% among 400,000; also: % is scaled to controls: 0 for no effect and ±100 for the full control effect
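Enzyme at 10 nM met test compounds for 15 min at room temperature. Substrate addition (50 nM final) began the reaction, which was monitored by fluorescence at 0 and 10 min.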
L3MBTL1 block: inhibitors of human L3MBTL1 | hit rate 0.66% among 230,000 | Potency, µM (highest dose often 57.1 µM), inactives show at the highest dose activity, negative = inhibition, hits mostly inhibitors | Q9Y468 | AlphaScreen L3MBTL1–H3K9me1 peptide binding; also: % is scaled to controls: 0 for no effect and ±100 for the full control effect; nearly all actives have a fitted effect of over 60% in size
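Displacement of a biotinylated histone H3(1-15) peptide monomethylated at Lys9 (75 nM) from L3MBTL1 (50 nM) was measured by AlphaScreen after a 30 min room-temperature compound incubation; cefsulodin titration served as intraplate control.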
APE1 inh: APE1 (human) endonuclease inhibition. P27695. recombinant APE1, TAMRA/BHQ-2 abasic DNA cleavage fluorescence. Potency, µM (highest dose often 65.8 µM), without a hit: at the top dose activity change, negative = inhibition, usual class: inhibitors. hit rate 0.35% among 350,000;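 also: plate controls were vehicle for no effect and reference inhibitor for full effect; nearly all actives have a fitted effect of over 55% in size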
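Readout is kinetic fluorescence (ex 525, em 598 nm) from cleavage of 50 nM TAMRA/BHQ-2 THF abasic duplex by 0.75 nM APE1, compound added 15 min beforehand at RT.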
Pol eta inh: DNA polymerase eta (human) inhibition; hit rate 1.2% among 390,000; Q9Y253; Potency, µM (top dose mostly 114 µM), for inactives: at the highest dose activity change, negative = inhibition, usual class: inhibitors; recombinant Pol eta, fluorescent DNA replication assay; also: % is scaled to controls: 0 for no effect and ±100 for the full control effect
Target sequence (Q9Y253 whole entry, looked up): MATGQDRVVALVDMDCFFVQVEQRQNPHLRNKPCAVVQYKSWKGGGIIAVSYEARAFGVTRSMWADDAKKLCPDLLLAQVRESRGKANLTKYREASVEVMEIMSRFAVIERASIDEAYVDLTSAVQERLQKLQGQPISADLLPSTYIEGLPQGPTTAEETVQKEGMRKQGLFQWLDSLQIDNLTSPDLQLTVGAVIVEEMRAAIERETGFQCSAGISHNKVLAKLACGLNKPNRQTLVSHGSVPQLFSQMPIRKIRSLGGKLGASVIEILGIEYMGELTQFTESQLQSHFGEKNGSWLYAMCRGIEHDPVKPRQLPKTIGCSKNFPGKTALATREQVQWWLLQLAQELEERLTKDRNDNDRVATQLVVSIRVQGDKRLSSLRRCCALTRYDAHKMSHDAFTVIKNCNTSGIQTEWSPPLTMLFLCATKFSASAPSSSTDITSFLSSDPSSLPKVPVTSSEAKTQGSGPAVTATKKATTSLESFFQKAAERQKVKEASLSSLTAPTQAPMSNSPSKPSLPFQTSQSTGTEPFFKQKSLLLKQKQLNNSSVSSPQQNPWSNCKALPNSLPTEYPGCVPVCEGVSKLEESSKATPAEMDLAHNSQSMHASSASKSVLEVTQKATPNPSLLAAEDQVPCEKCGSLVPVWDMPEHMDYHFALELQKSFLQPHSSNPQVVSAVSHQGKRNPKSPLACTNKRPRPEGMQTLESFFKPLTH
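Pol eta at 10 nM preincubated with compounds 15 min at room temperature; reaction started with fluorescent substrate (50 nM final) and read kinetically at 0 and 10 min.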
* hit, by the source's call; ? = inconclusive; nt = not tested or not shown; [ ] = dose if it differs, or a comment. Calls follow the shape of the dose curve; as a rule, active = well fitted curve in the direction sought with a large enough effect; inconclusive = small, poorly fitted or top-dose-only effect, or another doubt; inactive = no such curve, though single readings can be large; an effect the other way counts as inactive or inconclusive. Potency is read from the fitted curve at half-maximal effect.

SMILES	POLB inh	POLI inh	POLK inh	L3MBTL1 block	APE1 inh	Pol eta inh
O=C(O)c1c(-c2ccccc2)oc2ccc(O)cc12	0%	4%	1%	nt	16%	?
COc1ccc(C(=O)NCC(=O)OCC(=O)Nc2ncc(Cl)cc2Cl)cc1[N+](=O)[O-]	nt	19%	-23%	-5%	6%	50µM*
CC(C)NC(=O)N(C)C[C@@H]1Oc2ncc(-c3cccc(C#N)c3)cc2C(=O)N([C@H](C)CO)C[C@@H]1C	nt	nt	nt	nt	nt	-17%
CC(=O)Nc1ccc2nc(NC(=O)COc3ccccc3C)sc2c1	-27%	73%	-1%	nt	-10%	-17%
Brc1ccc(-c2nn3c(-c4ccco4)nnc3s2)o1	45µM*	?	?	-15%	?	?
O=C(O)C1C2C=CC3(CN(C/C=C/c4ccccc4)C(=O)C13)O2 (configuration not stated)	?	3%	-14%	-8%	19%	?
OC[C@H]1NC[C@H](O)[C@@H](O)[C@@H]1O	nt	nt	-3%[60.1 µM]	nt	22%	nt
FC(F)(F)c1cnc(C(c2ccccn2)c2ncn[nH]2)c(Cl)c1 (configuration not stated)	7%	-13%	4%	8.9µM*	-2%	-1%
O=C1NCCOC(=O)[C@@H](Cc2ccc(F)cc2)C/C=C\C[C@@H]1CC(=O)N(CCO)Cc1ccccc1	nt	22%	-1%	-4%	-42%	7%
CCN1CCCC1CNCc1cccc(OC)c1OCc1ccccc1F (configuration not stated)	2%	89µM*	-2%	nt	1%	-1%
CCC(/C=C1\Sc2ccc(OC)cc2N1CC)=C\c1sc2ccc(OC)cc2[n+]1CCCS(=O)(=O)[O-]	8.9µM*	121%	23%[60.1 µM]	nt	?	?
O=[N+]([O-])C(=C1Nc2ccccc2N1)C(Cl)=C(Cl)Cl	0%	50µM*	-13%	-2%	18%	11%
O=c1c(Cl)c(N/N=C/c2ccc(Br)cc2)cnn1-c1ccccc1	18µM*	?	?	nt	-6%	?
COc1ccccc1CNC(=O)C1CCN(S(=O)(=O)c2c(C)noc2/C=C/c2cccs2)CC1	1%	89µM*	?	nt	nt	0%
COC(=O)C1=C(C)N(c2ccc(C)c(C)c2)/C(=C/c2ccco2)C1=O	22µM*	?	-21%	nt	?	-3%
CCC(C)c1ccc(OCC(=O)Nc2ccc3c(c2)C(=O)NC3=O)cc1 (configuration not stated)	35µM*	17%	3%	nt	14%	-13%
N#Cc1c(N)n(-c2ccc(O)cc2)c2nc3ccccc3nc12	-19%	18%	-4%	12%	-3%	0%
OCc1ccccc1CNCc1ccccc1	23%	-11%	-2%	13%	-1%	29%
CC1(C)CC(NS(=O)(=O)OCC(Cl)(Cl)Cl)c2cc(C#N)ccc2O1 (configuration not stated)	10%	9%	-20%	8%	-7%	-12%
N#CCC(=O)Nc1ccc(C(=O)OCC(=O)c2ccc3c(c2)NC(=O)CO3)cc1	nt	22µM*	?	3%	-9%	?
CCc1oc2ccccc2c1C(=O)c1cc(Br)c(O)c(Br)c1	50µM*	16%	-18%	-9%	-5%	-18%
COc1ccc(CN2CCC(C(=O)Nc3ccc(Oc4ccccc4)nc3)CC2)cc1F	16%	2%	-2%	nt	-7%	-25%
